High-throughput results (PubChem)
Hedgehog inh: Hedgehog pathway signaling inhibitors, primary screen, luminescence, Shh-LIGHT2 cells, Gli-luciferase. Shh-LIGHT2 Gli-luciferase reporter, 30 h. inhibition, % (no concentration beside the values). actives 2.1% (n = 22,000). AID 2313, 2010;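 active means mean inhibition across valid replicates above about 65%, limit read from the data; inconclusive means mean under the limit, yet half or more replicates past it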;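 further: pathway switched on by Shh-conditioned medium diluted 1 in 25 in low serum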
PD-1 reversal: activators reversing PD-1 mediated T-cell inhibition, primary screen, luminescence, primary human CD4 T cells, PD-L1 beads; CellTiter-Glo 96 h; activation, % (test concentration not listed); 29,000 tested, under 10 active; AID 2316, 2010; call rule not given here;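 further: 0% = median vehicle wells and 100% = positive control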
MITF inhib: inhibitors of MITF, primary screen, MITF inhibitor project, cell-based, luminescence | TRPM1 promoter luciferase, 24 h | inhibition, % (no concentration beside the values) | actives 0.28% (n = 37,000) | AID 2240, 2010; in the data active means inhibition above about 85%; inconclusive means no clear call, values can overlap the other calls; inactive means below about 68%;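 further: human melanocyte line stably carrying TRPM1 promoter luciferase reporter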
The depositor's hits bear a star; ? = inconclusive; . = no result given. Shown is part of a subset that was picked to be rich in hits.

SMILES	Hedgehog inh	PD-1 reversal	MITF inhib
C[C@@H]1CN([C@@H](C)CO)C(=O)c2cc(NC(=O)CCCCCC(=O)Nc3ccccc3N)ccc2O[C@@H]1CN(C)C(=O)Nc1ccc(F)cc1	.	-1.1	-8.1
Cc1ccc(S(=O)(=O)N(C)C[C@@H]2Oc3c(NC(=O)c4ccc(-c5nccs5)cc4)cccc3C(=O)N([C@H](C)CO)C[C@@H]2C)cc1	-7.3	-3.7	29.2
C[C@H](CO)N1C[C@H](C)[C@@H](CN(C)Cc2ccc(Cl)c(Cl)c2)Oc2c(NC(=O)C3CCOCC3)cccc2C1=O	-2.0	-0.4	-9.9
COc1ccc(S(=O)(=O)N(C)C[C@@H]2Oc3ccc(NC(=O)C4CC4)cc3C(=O)N([C@H](C)CO)C[C@@H]2C)cc1	-3.5	0.0	-7.1
CC(Oc1ccccc1-c1ccccc1)c1n[nH]c(=S)n1-c1ccccc1 (stereo not drawn)	69.4*	0.1	11.2
C[C@@H]1CCCCO[C@@H](CN(C)C(=O)Nc2ccc(C(F)(F)F)cc2)[C@@H](C)CN([C@H](C)CO)C(=O)c2cc(NS(=O)(=O)c3ccc(Cl)cc3)ccc2O1	119.2*	-9.4	43.9
C[C@H](CO)N1C[C@H](C)[C@H](CN(C)S(=O)(=O)c2cccs2)Oc2c(NC(=O)Nc3ccc(C(F)(F)F)cc3)cccc2C1=O	14.7	-2.0	27.3
COc1ccccc1N1C(=O)CC(SCC(=O)Nc2ccc(F)cc2)C1=O (stereo not drawn)	.	-2.8	2.1
C[C@@H]1CCCCO[C@H](CN(C)Cc2ccccc2)[C@@H](C)CN([C@H](C)CO)C(=O)c2cc(NC(=O)Nc3ccc(F)cc3)ccc2O1	66.5*	-1.1	2.6
CNC[C@H]1Oc2ccc(NS(=O)(=O)c3cccs3)cc2C(=O)N([C@H](C)CO)C[C@H]1C	-9.8	0.1	-1.0
C[C@H]1CN([C@@H](C)CO)C(=O)c2cc(NC(=O)CCC(F)(F)F)ccc2O[C@@H]1CN(C)S(=O)(=O)c1ccc(F)cc1	-46.4	.	-3.8
C[C@@H]1CCCCO[C@@H](CN(C)S(=O)(=O)c2ccccc2)[C@@H](C)CN([C@H](C)CO)C(=O)c2cc(NS(=O)(=O)c3cccs3)ccc2O1	9.2	-6.0	-3.7
C[C@H](CO)N1C[C@H](C)[C@H](CN(C)CC2CCCCC2)Oc2ccc(NC(=O)Nc3ccccc3)cc2CC1=O	2.5	.	-14.0
CNC(=O)CCC(=O)Nc1ccc(C(=O)OC)cc1	.	4.2	-0.1
Cc1noc(C)c1NC(=O)Nc1ccc2c(c1)C(=O)N([C@@H](C)CO)C[C@H](C)[C@H](CN(C)Cc1ccc(C(=O)O)cc1)O2	-27.3	1.4	-15.1
C/C=C(/C)C(=O)O[C@H]1[C@H](OC(=O)/C(C)=C\C)[C@]2(CO)[C@H](O)C[C@]3(C)C(=CCC4[C@@]5(C)CC[C@H](OC6OC(C(=O)O)C(O)C(OC7OC(C)C(O)C(OC8OC(CO)C(O)C(O)C8O)C7O)C6O)C(C)(C)C5CC[C@]43C)[C@@H]2CC1(C)C (stereo partly drawn)	99.0*	-38.3	101.8*
C[C@@H]1CN([C@H](C)CO)C(=O)Cc2cc(NC(=O)Nc3ccccc3)ccc2O[C@H]1CN(C)Cc1ccc2c(c1)OCO2	-48.5	0.0	-6.7
COc1ccccc1NC(=O)CSC1CC(=O)N(c2ccc(F)cc2)C1=O (stereo not drawn)	.	-0.8	5.3
O=C1C(Cc2ccc(-c3nn[nH]n3)cc2)=C(c2ccccc2)S(=O)(=O)c2ccccc21	106.7*	3.2	13.9
C[C@@H]1CN([C@@H](C)CO)C(=O)c2cc(NC(=O)Nc3ccccc3)ccc2O[C@@H]1CN(C)Cc1ccc2c(c1)OCO2	16.8	0.4	8.6
CC1(C)CC[C@@]2(C(=O)O[C@@H]3O[C@H](CO)[C@@H](O)[C@H](O)[C@H]3O)C(C1)C1=CCC3[C@@]4(C)CC[C@@H](O[C@@H]5O[C@H](CO)[C@@H](O)[C@H](O)[C@H]5O[C@@H]5O[C@H](CO)[C@@H](O)[C@H](O)[C@H]5O)C(C)(C)C4CC[C@@]3(C)[C@]1(C)C[C@H]2O (stereo partly drawn)	-38.8	1.8	-4.5
COc1ccc(NC(=O)N(C)C[C@H]2OCCCC[C@@H](C)Oc3ccc(NS(=O)(=O)c4ccc(F)cc4)cc3C(=O)N([C@H](C)CO)C[C@@H]2C)cc1	-4.2	0.9	-28.5
C[C@@H]1CN([C@@H](C)CO)C(=O)c2cc(NC(=O)Cc3ccccc3)ccc2O[C@H]1CN(C)C	.	-0.8	-7.8
C[C@@H]1CCCCO[C@H](CN(C)S(=O)(=O)c2ccc(F)cc2)[C@@H](C)CN([C@H](C)CO)C(=O)c2cc(NS(=O)(=O)c3ccc(F)cc3)ccc2O1	-28.0	.	18.3
COc1ccc(C)cc1NC(=O)CCN1CCN(Cc2ccccc2)CC1	.	-1.4	-1.8
SMILES	Hedgehog inh	PD-1 reversal	MITF inhib
C[C@H]1CN([C@@H](C)CO)C(=O)c2cccc(NC(=O)c3ccc(-c4nccs4)cc3)c2O[C@H]1CN(C)S(=O)(=O)c1ccc(Cl)cc1	93.5*	1.3	-16.2
Cc1ccc(S(=O)(=O)c2ccc(-c3ccccc3)cc2)cc1	.	2.5	2.3
Cn1ccnc1CN1CCN(Cc2nccn2C)CC1	.	.	-4.1
CC1(C)CCC(C)(C)c2cc(C(=O)Nc3ccc(C(=O)O)cc3)ccc21	?	.	-28.2
C[C@@H]1CN([C@H](C)CO)C(=O)Cc2cc(NC(=O)CCN3CCOCC3)ccc2O[C@H]1CN(C)Cc1ccc(-c2ccccc2)cc1	15.3	-0.4	-26.4
Cc1ccc(S(=O)(=O)Nc2cccc3c2O[C@@H](CN(C)S(=O)(=O)c2ccc(F)cc2)[C@H](C)CN([C@H](C)CO)C3=O)cc1	9.5	.	-18.5
Cc1ccc(C(=O)Cn2c(C)csc2=Nc2ccccc2)cc1	.	-0.7	-9.1
C[C@@H]1CN([C@H](C)CO)C(=O)Cc2cc(NC(=O)Nc3ccc4c(c3)OCO4)ccc2O[C@@H]1CN(C)Cc1ccc2c(c1)OCO2	71.5*	-2.7	-1.5
CCCCC1=NC2(CCCC2)C(=O)N1Cc1ccc(-c2ccccc2-c2nn[nH]n2)cc1	-20.9	.	4.5
C[C@H](CO)N1C[C@H](C)[C@@H](CN(C)Cc2ccncc2)Oc2c(NC(=O)c3cnccn3)cccc2C1=O	69.7*	.	-11.1
Cc1cc(C)cc(Sc2ccc3nnc(-c4ccccc4)n3n2)c1	67.2*	-5.2	54.6
OC(CNCc1ccco1)c1ccccc1 (stereo not drawn)	.	0.0	-20.1
C[C@H]1CN([C@@H](C)CO)C(=O)c2cc(NC(=O)Nc3ccc(C(F)(F)F)cc3)ccc2O[C@H]1CN(C)S(=O)(=O)c1ccc(F)cc1	.	1.5	-3.3
Cc1ccc(S(=O)(=O)c2ccc(C)cc2)cc1	6.7	-0.4	5.3
C[C@@H]1CN([C@H](C)CO)C(=O)c2cccc(NC(=O)c3ccc(-c4nccs4)cc3)c2O[C@@H]1CN(C)Cc1ccc(Oc2ccccc2)cc1	70.5*	-4.9	21.2
C/C(=C\c1ccc(C(=O)O)cc1)c1ccc2c(c1)C(C)(C)CCC2(C)C	66.0*	5.7	-26.8
C[C@@H]1CCCCO[C@@H](CN(C)Cc2ccccc2)[C@@H](C)CN([C@H](C)CO)C(=O)c2cc(NC(=O)Nc3ccc(F)cc3)ccc2O1	.	0.8	31.0
Oc1c(C(Nc2cccnc2)c2ccc(Cl)cc2)ccc2cccnc12 (stereo not drawn)	.	-14.4	38.8
CC(C)c1cc(C(C)C)c(N)c(C(C)C)c1	-29.8	-0.7	-8.5
COc1ccc(NC(=O)Nc2ccc3c(c2)CC(=O)N([C@@H](C)CO)C[C@H](C)[C@H](CN(C)S(C)(=O)=O)O3)cc1	1.4	-1.0	-2.8
CC(C)NC(=O)N(C)C[C@H]1OCCCC[C@@H](C)Oc2ccc(NS(=O)(=O)c3cn(C)cn3)cc2C(=O)N([C@H](C)CO)C[C@@H]1C	71.8*	2.2	-3.1
O=C(C/C(=C1/CCc2ccccc2C1=O)c1ccccc1)c1ccccc1	103.0*	-0.6	50.3
O=C(O)C1C2C=CC(O2)C1C(=O)Nc1ccc(S(=O)(=O)N2CCc3ccccc32)cc1 (stereo not drawn)	.	-1.0	-4.4
